# According to the supplement of paper PMC8728848:
# This is one part of a sample in which the strongest signals are shown more often than they occur.
# Key:
# Experiment in all cases: glycan array binding signal (z-score within array); higher = stronger binding
# Conditions in all cases: glycan notation: IUPAC condensed, linker removed
# [1] = target: Fuc(a1-2)Gal(b1-3)GalNAc(b1-3)Gal
# Outline: (§1)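 From the Consortium for Functional Glycomics database, 3228 arrays were curated, keeping only those whose protein sequence was available. Binding is given as a within-array Z-score averaged across arrays sharing a protein sequence and across linkers. Negative Z-scores can be read as non-binding.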
# [2] = target: Fuc(a1-2)Gal(b1-4)GlcNAc(b1-3)Gal(b1-4)GlcNAc(b1-3)Gal(b1-4)GlcNAc
# Outline: as §1
# [3] = target: Fuc(a1-2)[GalNAc(a1-3)]Gal(b1-4)[Fuc(a1-3)]GlcNAc
# Outline: as §1
# [4] = target: Fuc(a1-3)[Gal(b1-4)]GlcNAc(b1-4)Gal(b1-4)[Fuc(a1-3)]GlcNAc(b1-4)Gal(b1-4)[Fuc(a1-3)]GlcNAc
# Outline: as §1
# [5] = target: Fuc(a1-3)[Gal3S(b1-4)]GlcNAc6S
# Outline: as §1
# Fuc(a1-4)GlcNAc = target: Fuc(a1-4)GlcNAc
# Outline: as §1
# Gal(a1-6)Glc = target: Gal(a1-6)Glc
# Outline: as §1
# [6] = target: Gal(b1-3)[Neu5Ac(a2-6)]GalNAc
# Outline: as §1
# [7] = target: Gal(b1-4)GalNAc(b1-3)[Fuc(a1-2)]Gal(b1-4)GlcNAc
# Outline: as §1
# Gal3S(b1-4)Glc6S = target: Gal3S(b1-4)Glc6S
# Outline: as §1
# Gal3S6S(b1-4)GlcNAc6S = target: Gal3S6S(b1-4)GlcNAc6S
# Outline: as §1
# Gal4S(b1-4)GlcNAc = target: Gal4S(b1-4)GlcNAc
# Outline: as §1
# Gal6S(b1-4)Glc6S = target: Gal6S(b1-4)Glc6S
# Outline: as §1
# [8] = target: Man(a1-2)Man(a1-2)Man(a1-3)[Man(a1-2)Man(a1-3)[Man(a1-2)Man(a1-6)]Man(a1-6)]Man(b1-4)GlcNAc(b1-4)GlcNAc
# Outline: as §1
# [9] = target: Man(a1-2)Man(a1-2)Man(a1-6)[Man(a1-3)]Man
# Outline: as §1
# [10] = target: Man(a1-2)Man(a1-3)[Man(a1-6)]Man(a1-6)[Man(a1-2)Man(a1-3)]Man(b1-4)GlcNAc(b1-4)GlcNAc
# Outline: as §1
# [11] = target: Neu5Ac(a2-3)[GalNAc(b1-4)]Gal(b1-4)GlcNAc
# Outline: as §1
# [12] = target: Neu5Ac(a2-8)Neu5Ac(a2-3)[GalNAc(b1-4)]Gal(b1-4)Glc
# Outline: as §1
# [13] = target: Neu5Ac(a2-8)Neu5Ac(a2-8)Neu5Ac(a2-3)Gal(b1-4)Glc
# Outline: as §1
# [14] = target: Neu5Gc(a2-3)Gal(b1-4)GlcNAc
# Outline: as §1
# [15] = target: Neu5Ac(a2-3)Gal(b1-4)GlcNAc(b1-3)Gal(b1-4)[Fuc(a1-3)]GlcNAc
# Outline: as §1
# [16] = target: Neu5Ac(a2-3)Gal(b1-4)[Fuc(a1-3)]GlcNAc
# Outline: as §1
# [17] = target: Neu5Ac(a2-3)Gal(b1-4)[Fuc(a1-3)]GlcNAc6S
# Outline: as §1
# [18] = target: Neu5Ac(a2-3)[GalNAc(b1-4)]Gal(b1-4)Glc
# Outline: as §1
# [19] = target: Neu5Ac(a2-6)GlcNAc(b1-4)GlcNAc(b1-4)GlcNAc
# Outline: as §1
# [20] = target: Neu5Ac(a2-8)Neu5Ac(a2-8)Neu5Ac(a2-8)Neu5Ac(a2-3)[GalNAc(b1-4)]Gal(b1-4)Glc
# Outline: as §1
# [21] = target: Neu5Gc(a2-3)Gal(b1-4)[Fuc(a1-3)]GlcNAc
# Outline: as §1
# [22] = target: Fuc(a1-2)Gal(b1-3)GalNAc(b1-3)Gal(b1-4)Glc
# Outline: as §1
# [23] = target: Fuc(a1-2)Gal(b1-4)[Fuc(a1-3)]GlcNAc
# Outline: as §1
# Fuc(a1-3)GlcNAc = target: Fuc(a1-3)GlcNAc
# Outline: as §1
# [24] = target: Gal(b1-3)GalNAc(b1-3)Gal(b1-4)GlcNAc
# Outline: as §1
# [25] = target: Gal(b1-4)GlcNAc(b1-2)Man(a1-3)[Gal(b1-4)GlcNAc(b1-2)Man(a1-6)]Man(b1-4)GlcNAc(b1-4)GlcNAc
# Outline: as §1
# Gal3S6S(b1-4)GlcNAc = target: Gal3S6S(b1-4)GlcNAc
# Outline: as §1
# [26] = target: GlcNAc(b1-3)Gal(b1-3)GalNAc
# Outline: as §1
# GlcNAc(b1-3)Gal(b1-4)Glc = target: GlcNAc(b1-3)Gal(b1-4)Glc
# Outline: as §1
# [27] = target: GlcNAc(b1-3)Gal(b1-4)GlcNAc(b1-3)Gal(b1-4)GlcNAc
# Outline: as §1
# [28] = target: GlcNAc(b1-3)[GlcNAc(b1-6)]GlcNAc
# Outline: as §1
# [29] = target: GlcNAc(b1-4)Gal(b1-4)GlcNAc
# Outline: as §1
# [30] = target: Man(a1-2)Man(a1-3)[Man(a1-3)[Man(a1-6)]Man(a1-6)]Man(b1-4)GlcNAc(b1-4)GlcNAc
# Outline: as §1
# Man(a1-3)[Man(a1-6)]Man = target: Man(a1-3)[Man(a1-6)]Man
# Outline: as §1
# [31] = target: Neu5Ac(a2-3)Gal(b1-4)GlcNAc(b1-3)Gal(b1-4)GlcNAc
# Outline: as §1
# Neu5Ac(a2-3)GalNAc = target: Neu5Ac(a2-3)GalNAc
# Outline: as §1
# [32] = target: Neu5Ac(a2-6)Gal(b1-4)GlcNAc(b1-2)Man(a1-3)[Neu5Ac(a2-6)Gal(b1-4)GlcNAc(b1-2)Man(a1-6)]Man(b1-4)GlcNAc(b1-4)GlcNAc
# Outline: as §1
# [33] = target: Neu5Ac(a2-6)Gal(b1-4)GlcNAc6S
# Outline: as §1
# [34] = target: Neu5Ac(a2-8)Neu5Ac(a2-3)Gal(b1-4)Glc
# Outline: as §1
binder,measurement,setting,value
"PEB3 Cj0289c (Campylobacter jejuni), Q9PIK7 (protein) MDVNLYGPGGPHTALKDIANKYSEKTGVKVNVNFGPQATWFEKAKKDADILFGASDQSALAIASDFGKDFNVSKIKPLYFREAIILTQKGNPLKIKGLKDLANKKVRIVVPEGAGKSNTSGTGVWEDMIGRTQDIKTIQNFRNNIVAFVPNSGSARKLFAQDQADAWITWIDWSKSNPDIGTAVAIEKDLVVYRTFNVIAKEGASKETQDFIAYLSSKEAKEIFKKYGWRE",glycan array binding signal (z-score),[1],1.6
same,glycan array binding signal (z-score),[2],-0.33
same,glycan array binding signal (z-score),[3],-0.226
same,glycan array binding signal (z-score),[4],-0.441
same,glycan array binding signal (z-score),[5],0.228
same,glycan array binding signal (z-score),Fuc(a1-4)GlcNAc,-0.029
same,glycan array binding signal (z-score),Gal(a1-6)Glc,1.25
same,glycan array binding signal (z-score),[6],-0.409
same,glycan array binding signal (z-score),[7],-0.381
same,glycan array binding signal (z-score),Gal3S(b1-4)Glc6S,1.38
same,glycan array binding signal (z-score),Gal3S6S(b1-4)GlcNAc6S,2.8
same,glycan array binding signal (z-score),Gal4S(b1-4)GlcNAc,0.039
same,glycan array binding signal (z-score),Gal6S(b1-4)Glc6S,1.36
same,glycan array binding signal (z-score),[8],-0.256
same,glycan array binding signal (z-score),[9],-0.192
same,glycan array binding signal (z-score),[10],-0.25
same,glycan array binding signal (z-score),[11],-0.332
same,glycan array binding signal (z-score),[12],-0.28
same,glycan array binding signal (z-score),[13],-0.456
same,glycan array binding signal (z-score),[14],-0.272
GH98CBM51-1 (Streptococcus pneumoniae) (protein) MTYLSDMDWSSATHGDIDKTKTVQKDAPFTTGNKGEHTKISLLTSDDKVKYFDKGIGTVADSPSVISYDISGQGFEKFETYIGIDQSANSSRSDHAVVDRIEIEIDGKVVYSSSVTNPEGFRYNTQAQFISVTIPQNAKKISLKSFAGEHTWGDEVVFADAKLIKTVST,glycan array binding signal (z-score),[15],-0.191
same,glycan array binding signal (z-score),[16],-0.191
same,glycan array binding signal (z-score),[17],-0.182
same,glycan array binding signal (z-score),[18],-0.196
same,glycan array binding signal (z-score),[19],-0.193
same,glycan array binding signal (z-score),[20],-0.184
same,glycan array binding signal (z-score),[21],-0.182
"X56-1 (Clostridium perfringens), P26831 (protein) MGSSHHHHHHSSGLVPRGSHMASDPNRIIATYISNRQDAPTGNPDNIFDNNASTELVYKNPNRIDVGTYVGVKYSNPITLNNVEFLMGANSNPNDTMQKAKIQYTVDGREWIDLEEGVEYTMPGAIKVENLDLKVRGVRLIATEARENTWLGVRDINVNKKEDSNSGVEF",glycan array binding signal (z-score),[1],0.726
same,glycan array binding signal (z-score),[22],0.136
same,glycan array binding signal (z-score),[23],0.085
same,glycan array binding signal (z-score),Fuc(a1-3)GlcNAc,-0.245
same,glycan array binding signal (z-score),[24],0.197
same,glycan array binding signal (z-score),[25],5.94
same,glycan array binding signal (z-score),Gal3S6S(b1-4)GlcNAc,-0.196
same,glycan array binding signal (z-score),[26],0.035
same,glycan array binding signal (z-score),GlcNAc(b1-3)Gal(b1-4)Glc,-0.355
same,glycan array binding signal (z-score),[27],-0.172
same,glycan array binding signal (z-score),[28],-0.276
same,glycan array binding signal (z-score),[29],-0.371
same,glycan array binding signal (z-score),[30],-0.387
same,glycan array binding signal (z-score),Man(a1-3)[Man(a1-6)]Man,-0.231
same,glycan array binding signal (z-score),[31],9.11
same,glycan array binding signal (z-score),[17],1.06
same,glycan array binding signal (z-score),Neu5Ac(a2-3)GalNAc,-0.264
same,glycan array binding signal (z-score),[18],-0.338
same,glycan array binding signal (z-score),[32],-0.264
same,glycan array binding signal (z-score),[33],-0.039
same,glycan array binding signal (z-score),[34],0.954
